Results as given in PubChem BioAssay AID720504 (National Center for Advancing Translational Sciences (NCATS), 2013).
Among all 360,000 compounds or so, about 10,000 (2.8%) were called active. Not shown: some 4% with an inconclusive outcome. The call rests on the fitted dose curve; in most records, active means well fitted inhibition curve with a large enough effect; inconclusive means small, poorly fitted or top-dose-only effect; inactive means flat fitted curve, though single readings scatter. What follows is part of a selection rich in actives, with near analogues and random picks from the rest.

These compounds were tested against Serine/threonine-protein kinase PLK1 (Homo sapiens) (UniProt P53350) (assay: qHTS for Inhibitors of PLK1-PDB (polo-like kinase 1 - polo-box domain): Primary Screen). Details: Plk1 PBD binding of FITC phosphopeptide, fluorescence polarization.
Serine/threonine-protein kinase PLK1 (Homo sapiens), sequence (P53350 whole entry, looked up, the tested form may be a part): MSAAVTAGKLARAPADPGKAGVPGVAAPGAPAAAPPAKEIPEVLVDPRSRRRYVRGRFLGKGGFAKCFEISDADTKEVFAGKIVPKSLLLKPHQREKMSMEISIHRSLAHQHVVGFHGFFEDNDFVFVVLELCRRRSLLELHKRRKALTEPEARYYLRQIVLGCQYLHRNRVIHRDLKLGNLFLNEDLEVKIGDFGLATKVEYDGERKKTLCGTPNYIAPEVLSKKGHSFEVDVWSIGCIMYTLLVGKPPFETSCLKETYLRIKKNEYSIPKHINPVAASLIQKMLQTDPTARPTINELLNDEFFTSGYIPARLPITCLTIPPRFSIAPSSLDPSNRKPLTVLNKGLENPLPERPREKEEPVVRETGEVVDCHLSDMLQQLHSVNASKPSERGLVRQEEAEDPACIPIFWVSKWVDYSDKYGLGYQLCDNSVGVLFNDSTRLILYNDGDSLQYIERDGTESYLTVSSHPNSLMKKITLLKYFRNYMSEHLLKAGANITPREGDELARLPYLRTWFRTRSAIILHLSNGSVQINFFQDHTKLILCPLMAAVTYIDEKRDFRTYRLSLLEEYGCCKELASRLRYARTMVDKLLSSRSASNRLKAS
Further: nearly all actives have a fitted effect of over 65% in size.
On the % scale 0 is the no-effect control and ±100 the full control effect; potency means the concentration at half of the fitted maximal effect.
Wherever max response, negative = inhibition is given: series mostly up to about 57 µM.

Compound | max response, negative = inhibition | Potency
C[C@@H]1CN([C@H](C)CO)C(=O)c2cc(-c3ccc(F)cc3)cnc2O[C@H]1CN(C)C(=O)c1ccc(F)cc1 | -26.3% (inactive) | 
O=C(CSC1=NCCS1)Nc1nc(-c2ccccc2)cs1 | -11.4% (inactive) | 
CCCNC(=O)C1(C)CCN1C(=O)Cc1ccc(-c2ccccc2)cc1 (centres undefined) | -9.86% (inactive) | 
CO[C@@H]1CN(C)C(=O)c2cc(NC(=O)C3CC3)ccc2OC[C@H](C)N(C(=O)CN2CCOCC2)C[C@@H]1C | -4.89% (inactive) | 
O=C(NCCOc1ccccc1)N1[C@H]2CC[C@@H]1C=C(c1ccc(F)cc1OCc1ccccc1)C2 | -5.72% (inactive) | 
Cc1noc(C)c1NC(=O)N(C)C[C@@H]1Oc2cc(Br)ccc2S(=O)(=O)N([C@@H](C)CO)C[C@H]1C | 2.61% (inactive) | 
COc1cc(/C=C/C(=O)OCC(=O)N2CCOCC2)ccc1OCC#N |  | 26.7 µM (active)
Cc1cccc(NC(=S)N2CCC(c3nc4ccccc4s3)CC2)c1 | -1.09% (inactive) | 
O=c1[nH]c2ccccc2s1 | -9.39% (inactive) | 
O=C(N=C1SC2CS(=O)(=O)CC2N1Cc1ccccc1)c1ccccc1 (centres undefined) | -10.4% (inactive) | 
CC(=O)C[C@@H]1OC[C@H](CO)N1S(=O)(=O)c1ccc(C)cc1 | -6.97% (inactive) | 
CN(C(=O)COC(=O)c1ccc(Br)o1)c1c(N)n(Cc2ccccc2)c(=O)[nH]c1=O | 2.32% (inactive) | 
COc1ccc(COC[C@H](CC(C)C)N2CCN(C(=O)c3cccc(C(F)(F)F)c3)CCC2=O)cc1 | -20.7% (inactive) | 
O=C(CCC1CCCN(C(=O)c2ccc(F)c(F)c2)C1)N1CCN(c2ccccn2)CC1 (centres undefined) | -12.1% (inactive) | 
Cc1csc(NC(=O)c2ccc(-c3ccc(Cl)cc3Cl)o2)n1 | -15% (inactive) | 
O=C(O)c1ccccc1NC(=S)NC(NC(=O)c1ccccc1[N+](=O)[O-])C(Cl)(Cl)Cl (centres undefined) |  | 26.7 µM (active)
Cc1ccc(C(=O)N(CN2CCCC2=O)c2ccc(F)cc2)cc1 | -5.15% (inactive) | 
Cc1ccc(S(=O)(=O)N2C[C@]3(O)C[C@@H]4C(=O)N(c5ccccc5)C(=O)[C@@H]4C[C@]3(OC(=O)NC3CC3)C2)cc1 | -20.4% (inactive) | 
COc1ccc(CCCc2nnc(SCc3nc4ccccc4c(=O)[nH]3)n2C)cc1 |  | 3.77 µM (active)
NS(=O)(=O)c1ccc(NC(=S)N2CCCC2)cc1 | -13.8% (inactive) | 
C=CCNC(=S)N1CCc2[nH]c3ccccc3c2C1 | -8.32% (inactive) | 
CC(C)(C)c1ccc(S(=O)(=O)NC(=O)C2(C)CCN2C(=O)CC2CC2)cc1 (centres undefined) | -12% (inactive) | 
CCCCC(=O)NC(c1ccc(OC)c(OC)c1)c1ccc2cccnc2c1O (centres undefined) | -4.18% (inactive) | 

Compound | max response, negative = inhibition | Potency
COc1ccc(NC(=O)C2Cc3c(-c4ccc5c(c4)OCO5)ccnc3O2)cn1 (centres undefined) | -5.75% (inactive) | 
COc1cccc(CN(C)C(=O)CC23CC4CC(CC(C4)C2)C3)c1OC |  | 29.9 µM (active)
CC1(C)Cc2c(sc(NC(=O)C(=O)N3CCOCC3)c2C#N)CO1 |  | 9.47 µM (active)
CC(C)Oc1cc(F)ccc1-c1cc(C(=O)Nc2ccc(F)cc2)[nH]n1 | -4.13% (inactive) | 
Cc1oc2c(F)c(F)c(F)c(F)c2c1S(=O)(=O)Nc1cccc(C(F)(F)F)c1 |  | 37.7 µM (active)
CCCCC[C@H](C)N1C[C@@H](COCc2ccccc2)Oc2cc(N3CC[C@@H](N(C)C)C3)ccc2S1(=O)=O | 4.46% (inactive) | 
CN1OC[C@@H]2CN(C(=O)c3cccnc3)[C@H](c3ccc(N4CCCCC4)cc3)C[C@@H]21 | -6.62% (inactive) | 
CC(=O)c1sc(N/N=C/c2ccc(C(C)C)cc2)nc1C | 11.6% (inactive) | 
CC(=O)N1C[C@@H](CO)[C@@H](N(C)C(=O)c2ccco2)C[C@H]1c1ccccc1 | -12.5% (inactive) | 
Cc1c(NC(=O)CSc2cccc3cccnc23)c(=O)n(-c2ccccc2)n1C |  | 16.8 µM (active)
O=C(NCc1ccc(F)cc1)c1cc(C2CCCCN2C(=O)C2CCCCC2)on1 (centres undefined) | 2.6% (inactive) | 
Cn1nnnc1SCc1cc(=O)[nH]c2ccccc12 | -18.7% (inactive) | 
Oc1c(Cl)cc(Cl)c(Cl)c1Cc1c(O)c(Cl)cc(Cl)c1Cl |  | 21.2 µM (active)
CCOC(=O)c1sc(=NC(=O)/C=C/c2cccs2)n(C)c1C |  | 26.7 µM (active)
O=C1CSC(=S)N1c1ccc(O)cc1 | 1.87% (inactive) | 
O=C(Nc1ccc(N2CCOCC2)cc1)c1ccc(-c2ccccc2[N+](=O)[O-])o1 | -4.38% (inactive) | 
CC1(C(=O)NS(=O)(=O)c2ccc(C#N)cc2)CCN1C(=O)c1ccc(C2CCCCC2)cc1 (centres undefined) | -18.9% (inactive) | 
COc1ccc(NC(=O)c2cc(=O)[nH]c3ccccc23)cc1S(=O)(=O)N1CCOCC1 | -1.4% (inactive) | 
CCn1c(SCC(=O)N/N=C/C=C/c2ccccc2[N+](=O)[O-])nnc1-c1ccccc1 |  | 23.8 µM (active)
O=c1[nH][nH]c2c1[C@H](c1ccc(Cl)cc1)O[C@H](CCc1ccccc1)C2 | -16.9% (inactive) | 
CC(=O)Nc1ccc(S(=O)(=O)Nc2nccc(/C=C/c3ccccc3F)n2)cc1 | -13.8% (inactive) | 
CCCCCCn1c(=O)n2n(c1=O)C[C@]1(OC(=O)NCc3ccc(OC)c(OC)c3)CN(S(=O)(=O)c3ccc(C)cc3)C[C@]1(O)C2 | -2.55% (inactive) | 
CCc1cccc(C)c1NC(=O)COC(=O)CNC(=O)c1cccs1 | -0.37% (inactive) | 

Compound | max response, negative = inhibition | Potency
CC1(C(=O)NCc2ccc3c(c2)OCO3)CCN1C(=O)Cc1cccs1 (centres undefined) | 10.1% (inactive) | 
N#CC1=C(N)N(c2ccccc2)C2=C(C(=O)CCC2)C1c1ccccc1 (centres undefined) | -0.426% (inactive) | 
CC(=O)c1ccccc1NC(=O)C1CC(=O)N(c2ccc3c(c2)OCCO3)C1 (centres undefined) | 7.84% (inactive) | 
CCc1nc2c(OCC(N)=O)cccn2c1N(C)C(=O)c1ccc(OC)cc1 | -13.5% (inactive) | 
COc1cc(/C=C2/C(=O)NN(c3ccc(F)cc3)C2=O)cc([N+](=O)[O-])c1O | -17.7% (inactive) | 
O=C(CCc1[nH]c2ccccc2c1Sc1ccccc1)N(CCO)CCO |  | 29.9 µM (active)
O=C(CCc1nnc(Cc2ccc3c(c2)OCO3)o1)NCCc1ccccc1Cl |  | 21.2 µM (active)
CC(C)/C=N/NC(=O)c1cc(Br)ccc1O | -13.1% (inactive) | 
COc1cccc(C(NC(C)=O)c2nc(-c3cnc4ccccc4c3)cs2)c1 (centres undefined) | -4.39% (inactive) | 
CCCCN1C(=O)C(CC(=O)NCc2cccs2)CC(C(=O)N2CCOCC2)=C1C (centres undefined) | 5.78% (inactive) | 
O=C(CCN1CCCCC1)Nc1ccc(F)c(F)c1 | -0.714% (inactive) | 
Cc1ccnc(NS(=O)(=O)c2ccc(NC(=O)c3ccc(S(=O)(=O)N4CCOCC4)cc3)cc2)n1 | -5.87% (inactive) | 
Cc1cc(C(=O)CC#N)c(C)n1-c1c(C)n(C)n(-c2ccccc2)c1=O |  | 21.2 µM (active)
COc1ccc(C)cc1NC(=S)N1CCOCC1 | -2.89% (inactive) | 
NC(CSC(c1ccccc1)(c1ccccc1)c1ccc(-c2ccccc2)cc1)C(=O)O (centres undefined) | -12.6% (inactive) | 
COc1cc(OC)c(C(=O)N2CCCC2)cc1OC | -4.54% (inactive) | 
CC(=O)c1nn(-c2ccccc2)c(=Nc2ccccc2)cc1C | -4.39% (inactive) | 
CCOC(=O)C1=CC[C@@H](c2ccccc2)N(S(=O)(=O)c2ccc(C)cc2)[C@H]1c1cccc(OC)c1 | -10.4% (inactive) | 
COc1ccc(OC)c(C(=O)NC2CCCc3c2cnn3-c2cc(C)cc(C)c2)c1 (centres undefined) | -4.63% (inactive) | 
CCCCC1(C(=O)OCC)NC(c2ccc(O)cc2)C2C(=O)N(c3ccccc3)C(=O)C21 (centres undefined) |  | 11.9 µM (active)
O=C(CSc1nc2ccccc2o1)N1CCN(c2ccccc2)CC1 | -6.93% (inactive) | 
COC(=O)c1cccc(NC(=O)c2cccc(N3C(=O)CCC3=O)c2)c1 | -2.1% (inactive) | 
O=C(Nc1ccccc1Cl)/C(Cl)=C(\Cl)S(=O)c1ccccc1 (centres undefined) |  | 1.34 µM (active)

Compound | max response, negative = inhibition | Potency
Cc1ccc(S(=O)(=O)N2CC[C@H]3[C@@H](C2)C(=O)C[C@@H](c2ccccc2)N3S(=O)(=O)c2ccc(C)cc2)cc1 | -5.58% (inactive) | 
COC(=O)c1sc(N2CCN(Cc3ccccc3)CC2)nc1N | -4.47% (inactive) | 
O=C(Nn1cnnc1)c1ccc([N+](=O)[O-])cc1 | -3.8% (inactive) | 
COc1ccccc1N1CCN(c2ncnc3sc(C)c(-c4ccccc4)c23)CC1 | 8.83% (inactive) | 
COc1cccc2cc(-c3cc(=O)oc4cc(C)c(O)cc34)oc12 | -14.5% (inactive) | 
Cc1cc(NC(=O)CCC(=O)N(c2cccc(F)c2)C(C(=O)NC2CCCC2)c2ccncc2)no1 (centres undefined) | -7.93% (inactive) | 
CN(CCO)C(=O)c1nc[nH]c1C(=O)N(C)Cc1ccccc1 | -6.79% (inactive) | 
COC(=O)[C@]12CCCCC=C1N(Cc1ccco1)C(=O)[C@H](CC(=O)NCC1CCCCC1)C2 | -3.48% (inactive) | 
Cc1sc2nc(-c3ccccc3F)oc(=O)c2c1C | -3.03% (inactive) | 
CCC(C(=O)NC(C)(C)C)n1c(-c2ccccc2)nc2ccccc21 (centres undefined) | 0.0436% (inactive) | 
CC(=O)Nc1ccc(C=CC(=O)c2ccc([N+](=O)[O-])cc2)cc1 | -8.08% (inactive) | 
COc1ccc(C(C)C)cc1-c1ccc2nncn2c1 | -3.26% (inactive) | 
CSCCC(NC(=O)COc1ccccc1)C(=O)N1CCN(c2cccc(C(F)(F)F)c2)CC1 (centres undefined) | 10.8% (inactive) | 
CCNC(=O)C1(C)CCCN(C(=O)c2c(C)noc2C)C1 (centres undefined) | -0.543% (inactive) | 
C=CCNC(=O)CCCC(=O)NCC=C | 2.64% (inactive) | 
COc1ccc(NC(=O)CCCOc2ccc(C(C)=O)cc2)cc1S(=O)(=O)N1CCCCC1 | 2.7% (inactive) | 
CCOc1ncccc1C(=O)Nc1ccc(S(=O)(=O)Nc2nc(C)cc(C)n2)cc1 | 0.589% (inactive) | 
Cc1cc(C(=O)COC(=O)C2CC2)c(C)n1-c1ccc(F)cc1 | 3.31% (inactive) | 
O=C(CN1CCN(Cc2ccccc2)CC1)NC(c1ccccc1)c1ccccc1 | -13.1% (inactive) | 
S=c1[nH]nc(-c2cccs2)n1/N=C/c1cccs1 |  | 37.7 µM (active)
